# Test results from PubChem BioAssay AID778 (Sanford-Burnham Center for Chemical Genomics, 2007).
# Hit rate of the full screen: of about 96,000 compounds, about 20,000 (21%) were called active.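 How the source made its calls: active means CYP2C19 inhibition above a set limit at 5 µM in the primary screen (cut at about 50% in these data); inactive means the rest.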 Only a sample is shown.
# Target: Cytochrome P450 2C19 (Homo sapiens) (UniProt P33261)
# Assay: blockers of cytochrome P450 2C19 activity – biochemical, luminescence, ADME assay, primary screen (AID 778);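 further: plate controls were negative control wells for no effect and 2.5 mM tranylcypromine positive control for full effect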
# Conditions: CYP2C19 Supersomes, luciferin-H EGE luminescence, 30 min; at 5 µM; stronger effect = higher value
# Sequence of Cytochrome P450 2C19 (Homo sapiens) (P33261 whole entry, looked up): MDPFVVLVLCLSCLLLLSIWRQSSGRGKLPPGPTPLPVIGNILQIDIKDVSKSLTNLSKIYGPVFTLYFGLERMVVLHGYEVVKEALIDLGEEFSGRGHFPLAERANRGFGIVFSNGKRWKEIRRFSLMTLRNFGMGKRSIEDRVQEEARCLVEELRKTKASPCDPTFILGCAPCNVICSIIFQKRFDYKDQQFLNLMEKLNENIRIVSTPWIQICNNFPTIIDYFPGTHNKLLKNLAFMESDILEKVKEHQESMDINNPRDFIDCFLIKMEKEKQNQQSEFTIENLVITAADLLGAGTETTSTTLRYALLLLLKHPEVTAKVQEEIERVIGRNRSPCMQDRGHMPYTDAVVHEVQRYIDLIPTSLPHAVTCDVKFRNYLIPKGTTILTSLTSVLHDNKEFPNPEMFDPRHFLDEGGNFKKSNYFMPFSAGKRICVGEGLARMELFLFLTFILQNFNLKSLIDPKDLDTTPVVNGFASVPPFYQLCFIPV
row,SMILES,inhibition
1,CCOC(=O)c1sc(=S)n(-c2cccc(OC)c2)c1N,31.5% (inactive)
2,CSCc1cc(N(C)C)nc(SCc2ccc(Cl)cc2Cl)n1,40.2% (inactive)
3,O=C(CN1C(=O)NC2(CCCCC2)C1=O)NCCC1=CCCCC1,8.2% (inactive)
4,CNC(=O)/C(=C\C=C\c1ccccc1)NC(=O)c1ccc([N+](=O)[O-])cc1,23.9% (inactive)
5,O=C(NCc1ccco1)C1CCCN(S(=O)(=O)c2cnc[nH]2)C1 (stereo not given),55.3% (active)
6,CC(C)c1ccc(N2CC(C(=O)Nc3nccs3)CC2=O)cc1 (stereo not given),59.1% (active)
7,COc1ccc(N2CCN(C(=O)CSc3nnc4ncccn34)CC2)cc1,29.2% (inactive)
8,O=C1Cc2ccccc2Sc2ccc(Cl)cc21,58.3% (active)
9,O=S(=O)(/N=C(/Nc1ccccn1)c1ccccc1)c1ccc(Cl)cc1,40.3% (inactive)
10,Cc1cccc(NC(=O)COc2ccc(Br)cc2C)n1,5% (inactive)
11,c1ccc2c(-c3nn4nnnc4c4ccccc34)cccc2c1,78.9% (active)
12,Cc1cccc(NC(=O)Nc2cccc(Oc3c(F)c(F)c(F)c(F)c3F)c2)c1,0.7% (inactive)
13,CCOC(=O)CSc1nnc(NC(=O)c2cccc(S(=O)(=O)N3CCCC3)c2)s1,2.1% (inactive)
14,C=CCNC(=O)CCCOc1cccc(C)c1,17.5% (inactive)
15,CCOC(=O)N1CCN(CC(=O)c2ccc3c(c2)CCN3)CC1,34.1% (inactive)
16,COc1ccc(-c2oc(/N=C/N3CCCC3)c(C#N)c2-c2ccc(OC)cc2)cc1,59.3% (active)
17,CC(C)(CSc1nncn1/N=C/c1ccco1)NS(=O)(=O)c1ccc(Cl)cc1,53.3% (active)
18,Cc1ccc(-n2c(C)cc(/C=C(\C#N)C(=O)NCC3CCCO3)c2C)cc1 (stereo not given),31.5% (inactive)
19,CC(C)N1C(=O)C2C(C(=O)NC3CCCCC3)C3C=CC2(O3)C1C(=O)NC1CCCC1 (stereo not given),6.6% (inactive)
20,O=S(=O)(c1ccc2ccccc2c1)N1CCN(S(=O)(=O)N2CCOCC2)CC1,20.2% (inactive)

row,SMILES,inhibition
1,COc1ccc(C(C)=O)cc1COC(=O)Cn1cnc2ccccc2c1=O,28.2% (inactive)
2,COCCOC(=O)C1=C(C)N=c2s/c(=C\c3cccs3)c(=O)n2C1c1cccs1 (stereo not given),45.2% (inactive)
3,COC(=O)Nc1ccc(S(=O)(=O)N(C)CC(F)(F)C(F)F)cc1,58.8% (active)
4,CCOC(=O)c1c(NC(=S)Nc2ccccc2)sc2c1CCN(C)C2,26.5% (inactive)
5,Cc1noc(C)c1CSc1nnc2ccc3ccccc3n12,23.4% (inactive)
6,CC1(C)CC(=O)C2=C(C1)NCN(CCCN1CCOCC1)C2,-0.8% (inactive)
7,CCOC(=O)/C=c1\s/c(=C\c2ccccc2OC)c(=O)n1CC(=O)N1CCOCC1,-9.3% (inactive)
8,CCN(CC(=O)NCc1cccs1)c1nnnn1-c1ccccc1,27.1% (inactive)
9,CCOc1cc(CNCCN(C)C)c(Cl)cc1OCC(=O)NCCc1ccccc1,-1.1% (inactive)
10,O=C(C1=C(O)C(=O)N(Cc2ccccc2)C1c1ccco1)c1ccco1 (stereo not given),-22.3% (inactive)
11,O=S(=O)(c1ccccc1)N(CC(O)CN1CCCCC1)c1ccccc1 (stereo not given),17.7% (inactive)
12,Cc1cccc(C)c1-n1c(C)cc(/C=C2\C(=O)NN(c3ccccc3)C2=O)c1C,36.4% (inactive)
13,CCC1(C)Cc2c(sc3nc(SC)nc(N)c23)CO1 (stereo not given),80.9% (active)
14,O=c1nc2s/c(=C\c3ccco3)c(=O)n2nc1Cc1ccccc1,-5.5% (inactive)
15,CCN(c1ccccc1)S(=O)(=O)c1ccc(NC(=O)C(C)(C)C)cc1,9.3% (inactive)
16,CCCC(=O)Nc1nc2ccc(NC(=O)c3cccnc3)cc2s1,16.4% (inactive)
17,O=C1CCC(=O)N1CCOP1(=O)COc2ccccc2OC1,-14.7% (inactive)
18,Cc1cc(NC(=O)COn2nnc3ccccc32)no1,28.7% (inactive)
19,O=C(CSC1=Nc2ccccc2C2=NC(CC(=O)NCc3ccco3)C(=O)N12)NCc1ccco1 (stereo not given),10.6% (inactive)
20,O=C(CSc1ccc(/C=N/NC(=O)c2cccc(F)c2)o1)Nc1ccccc1,17.1% (inactive)

row,SMILES,inhibition
1,C[C@H](NC(=O)NCCc1ccccc1)C(=O)O,-17.1% (inactive)
2,S=c1[nH]nc2c3c4c(sc3ncn12)CCCC4,-8.5% (inactive)
3,COc1ccc(-n2c(SCC(=O)Nc3ccc4c(c3)OCO4)nnc2C(C)N2CCCCC2)cc1 (stereo not given),16.9% (inactive)
4,O=C(Nc1ncc2c(n1)CC(c1ccco1)CC2=O)c1ccc(Cl)cc1 (stereo not given),28.4% (inactive)
5,Cc1ccc(-c2nn(-c3ccccc3)cc2CN(Cc2ccccc2)C(=O)CCC(=O)O)o1,23.4% (inactive)
6,Cn1nc(C(F)(F)F)c2cc(NC(=O)OCC(C)(C)C)sc21,34.6% (inactive)
7,COc1ccc(C)cc1-n1nnnc1SCC(=O)c1cc(C)n(Cc2ccco2)c1C,98.7% (active)
8,O=C1CN(c2nc(-c3ccccc3)c3cc(Br)ccc3n2)c2ccccc2N1,-14.1% (inactive)
9,O=c1c2ccccc2nc(CSc2nnnn2-c2ccccc2)n1-c1ccccc1,-5.9% (inactive)
10,Cc1ncn(C23CC4CC(CC(O)(C4)C2)C3)n1,3.7% (inactive)
11,CC(=O)c1c(C)[nH]c(C(=O)NCc2ccc(C)cc2)c1C,43.8% (inactive)
12,N#C/C(=C1/CCCN1)c1ccccn1,-7.3% (inactive)
13,CCc1nnc(NC(=O)CSc2nnc(COc3ccc(C#N)cc3)n2-c2ccccc2)s1,4.5% (inactive)
14,Cc1cc(NCc2ccco2)n2c(nc3ccccc32)c1C#N,0.2% (inactive)
15,COCCn1c(C)cc(C2=NNC(=Nc3ccc(F)cc3)SC2)c1C,20.2% (inactive)
16,CC(=O)Oc1cc2c(C(=O)NCCN3CCOCC3)c(C)oc2c2ccccc12,34.2% (inactive)
17,CCCCCNC(=O)Cc1ccc(OC)cc1,92.4% (active)
18,COc1ccc(C)cc1NC(=O)c1[nH]c(C)c(C(C)=O)c1C,51.5% (active)
19,CCCCNCc1ccc(SC)cc1,69.4% (active)
20,Fc1ccccc1CCNc1nnnn1-c1ccccc1,73.1% (active)
